Measured values from PubChem BioAssay AID1047 (SRMLSC, 2008).
Among all 1,500 compounds or so, about 1,400 (93%) were called active. The set was probably picked from earlier hits. The list is a sample of the results. Entries with a potency or affinity are not part of this list. Unmarked numbers belong to inactive results. No rule for the calls is given here.

Experiment: viability of PTEN-deleted HCT116 cells – cell-based, HCT116 PTEN knockout, dose response (AID 1047)
Conditions: CellTiter-Glo, 60 h; series mostly up to 30 µM; viability: at the top concentration

Compound	viability
CCOC(=O)c1c(C2COc3ccccc3O2)csc1NC(=O)c1ccccc1 (stereo not given)	84.2%
O=C(CSc1ncnc2c1nnn2-c1ccc(F)cc1)NCC1CCCO1 (stereo not given)	86.8%
COC(=O)Nc1nc2c(s1)CCCC2	96.2%
Cc1cc(C)c2c(=O)n(CC(=O)NCCCN3CCOCC3)sc2n1	90.3%
CN1/C(=C\C(=S)NC(=O)c2ccc([N+](=O)[O-])cc2)C(C)(C)c2ccccc21	87.3%
COc1ccc(NC(=O)CCCn2c(=O)c3sccc3n(Cc3ccccc3)c2=O)cc1	94%
COC(=O)C1=C(C)N(Cc2ccco2)C(=O)N[C@@H]1c1cccc(C(F)(F)F)c1	84.9%
CC(C)(C)c1ccc(CNc2ccc([N+](=O)[O-])cn2)cc1	95%
Cc1cc(Nc2ccccc2)nn1C(=O)c1ccccc1	91.5%
O=C(NCCOc1ccccc1)C(c1ccccc1)c1ccccc1	98.4%
COc1ccc(C(=O)CCN2CCCCCC2)cc1	85.5%
CCCCNS(=O)(=O)c1ccc2nc(-c3cccnc3)cc(C(=O)NC3CC3)c2c1	89.9%
CCN(CC)S(=O)(=O)c1ccc(-c2nnc(SCc3nnc(-c4ccccc4)o3)o2)cc1	90.7%
C=C1C(O)C[C@H]2C(=C)CCC3[C@H](OC(=O)[C@]3(O)CO)[C@@H]12 (stereo not given in full)	97.3%
O=S(=O)(c1cccc2ccccc12)N1CCSC1	99.6%
COCCn1c(=NC(=O)CSCC(=O)Nc2cc(C)on2)sc2cc(C(=O)OC)ccc21	99.8%
O=C(CCNc1cc(Cl)cc(Cl)c1)c1ccco1	92.8%
c1ccc(-c2cc3n(c2)CCc2ccccc2-3)cc1	87.2%
[N-]=[N+]=NC1C[C@H](n2ccc(=O)[nH]c2=O)O[C@@H]1CO (stereo not given in full)	102%
O=C(Nc1cccc(C(F)(F)F)c1)NC1CCCCC1	83.1%
